# Screening data as filed in PubChem.
# The list is not random: actives were taken first. Their share in the collection is about 1.6%.
# VLA-4 inh: inhibition in a human VLA-4 binding assay. P13612. VLA-4 expressing cells, ligand binding flow cytometry. inhibition, % (about 7 µM as worked out from the volumes in the protocol). 0.2% of 330,000 active. AID 2557; in the data active = inhibition above about 50%
# PKA-R2B activ: activates the human PKA-R2B holoenzyme complex. P22694+P31323. PKA-R2B holoenzyme dissociation, Cy5-IP20 fluorescence polarization; R2B truncated from residue 108, S112A mutant; 0% DMSO only, 100% 113 µM cGMP. activation, % at 11.4 µM. 0.079% of 340,000 active;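 active = activation above a cutoff set at the mean over all compounds plus 3 SD, cut at about 18% in these data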;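 note: higher means more holoenzyme dissociation and a rise in polarization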
# PKA-R1A act: activates the PKA-R1A holoenzyme complex; P00514+P68181; activation, % at 11.4 µM; PKA-R1A dissociation, Cy5-IP20 fluorescence polarization; scaled: DMSO 0%, 113 µM cGMP 100%; AID 504707; 0.083% of 340,000 active;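 active = percent activation above the mean of all tested compounds plus 3 SD, cut at about 19% in these data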;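 note: higher means more PKAc released from R1A so a rise in polarization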
# ATG4B inhibitor: blocks human ATG4B protease cleavage of LC3 substrate; 0.51% of 340,000 active; inhibition, % at 8.33 µM; Q9Y4P1; ATG4B cleavage of LC3-PLA2, NBD-HPC fluorescence, 1 h; in the data active = inhibition above about 40%
# Target sequence (Q9Y4P1 whole entry, looked up): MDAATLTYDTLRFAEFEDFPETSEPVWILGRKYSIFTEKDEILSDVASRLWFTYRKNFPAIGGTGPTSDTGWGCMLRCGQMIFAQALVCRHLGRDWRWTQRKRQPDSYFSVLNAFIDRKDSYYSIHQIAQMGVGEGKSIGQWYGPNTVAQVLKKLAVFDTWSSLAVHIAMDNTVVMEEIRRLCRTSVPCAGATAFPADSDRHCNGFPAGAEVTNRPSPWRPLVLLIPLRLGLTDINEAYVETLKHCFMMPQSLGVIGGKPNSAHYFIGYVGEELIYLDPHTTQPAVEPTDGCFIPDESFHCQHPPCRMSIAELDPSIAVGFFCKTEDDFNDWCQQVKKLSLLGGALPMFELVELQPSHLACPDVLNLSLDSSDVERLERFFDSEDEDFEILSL
# CendR NRP1 mod: alters CendR peptide binding to human NRP-1; 0.85% of 360,000 active; inhibition, % at 25 µM; AID 602438; FAM-RPARPAR peptide binding to NRP-1, fluorescence polarization;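 active = inhibition or corrected inhibition above about 18%, plus a signal ratio from 0.5 to 1.5, limit read from the data, passing the limit was not always enough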
# * = called active by the depositor; i = inactive; . = no result shown.
SMILES,VLA-4 inh,PKA-R2B activ,PKA-R1A act,ATG4B inhibitor,CendR NRP1 mod
Cn1c(=O)c2cc(NC(=S)NCc3ccccc3F)ccc2n1Cc1cccc(C(F)(F)F)c1,.,.,.,.,0
O=C1c2ccccc2NC(c2ccco2)N1/N=C/c1ccco1 (stereo not drawn),18,-2,-7,-6,18*
O=c1cc(-c2ccccc2F)nc(-c2ccccc2F)o1,31,7,-7,-1,-4
CCOC(=O)c1c(NC(=O)COc2ccccc2C#N)sc2c1CC(C)(C)NC2(C)C,9,-3,0,5,22*
CC1/C(=N/O)CC(c2ccccc2)NC1c1ccccc1 (stereo not drawn),3,1,-4,-2,0
O=C(Nc1ccccc1C(=O)N1CCOCC1)c1cc2ccccc2o1,3,-7,1,-1,22*
CC(C)(C)OC(=O)NCCc1nc(NC(=O)OCc2ccccc2)sc1C(=O)O,.,.,.,.,2
CCC(C)N(C(=O)Cn1nnc(-c2ccc(F)cc2)n1)C1CCS(=O)(=O)C1 (stereo not drawn),9,-6,-3,1,-2
C#C[C@]1(O)CC[C@H]2[C@@H]3CCc4cc(OC)ccc4[C@H]3CC[C@@]21C,-7,7,-3,-11,3
COc1cccc(C(O)c2nc(-c3ccc(Cl)cc3)cs2)c1 (stereo not drawn),.,.,.,.,-4
COc1ccc(-n2c(CNC(=O)c3cccs3)n[nH]c2=S)cc1,9,-5,-7,-1,31*
CC(=O)NC(c1cc(F)c2cccnc2c1O)C1CC1 (stereo not drawn),9,-4,-1,-8,26*
COc1ccccc1C(=O)NCCC(=O)N1CCCC(C(F)(F)F)C1 (stereo not drawn),6,6,7,-4,-4
Cc1ccc2[nH]c3c(=O)n(CC(=O)NCCCN(C)Cc4ccccc4)ncc3c2c1,6,-3,-18,-6,0
CCN(CC)C(=O)Cn1cc(S(=O)(=O)CC(=O)NCCc2ccccc2)c2ccccc21,5,-4,-6,-7,10
C=CCn1c(CCNC(=O)c2ccc(Cl)c(Cl)c2)nnc1SCCOc1ccc(OC)cc1,-10,-10,-3,-3,26*
CCOC(=O)c1c(/N=C/C2=C(O)CCCC2=O)sc2c1CCCC2,-5,.,.,26,-6
CCN1C(=O)/C(=C\c2cn(-c3ccccc3)nc2-c2cccnc2)SC1=S,.,-6,3,-3,36*
CC(C)(C)OC(=O)[C@H](Cc1ccccc1)NC(=O)c1nc[nH]c1C(=O)N1CCN(C(=O)OC(C)(C)C)CC1,16,-1,-2,-8,27*
CCc1ccc(OC(=O)CN2C(=O)c3ccccc3C2=O)cc1,5,4,-6,1,26*
CCOc1ccc(C=NNc2ccc(S(=O)(=O)Nc3ccccc3C(=O)O)cc2[N+](=O)[O-])cc1,-3,-5,9,10,-9
Cc1ccc(S(=O)(=O)Nc2ccc(C(=O)Nc3cc(C)on3)cc2)cc1,4,-2,2,2,-9
CC(C)(C)NC(=O)C(c1ccnc2ccccc12)n1c(=O)c(-c2cc3ccccc3[nH]2)nc2ccccc21 (stereo not drawn),.,.,.,.,-2
N#Cc1c(-c2ccc(Cl)cc2)c(-c2ccc(Cl)cc2)nn(CCO)c1=O,.,-2,-1,0,8
CCOc1cc(C2C(C#N)=C(N)Oc3n[nH]c(-c4ccncc4)c32)cc([N+](=O)[O-])c1O (stereo not drawn),7,.,.,14,32*
SMILES,VLA-4 inh,PKA-R2B activ,PKA-R1A act,ATG4B inhibitor,CendR NRP1 mod
CC(=O)C1=C(NC(=O)c2ccccc2F)C[C@@H]2[C@H]1C2(C)C,-1,11,3,3,17*
COc1cccc(NC(=O)CSc2nc3c([nH]c4ccccc43)c(=O)n2C)c1,60*,-4,-9,-10,8
CC1=C(C(=O)OCC2CCCO2)C(c2ccccc2)NC(=O)N1 (stereo not drawn),17,-2,1,6,28*
CCOc1ccc2nc(SCC(=O)N3CCCc4ccccc43)sc2c1,13,-8,-4,-2,-14
Cc1ccccc1C[n+]1cccc2ccccc21,14,5,2,-7,9
COc1ccc(S(=O)(=O)N2CCCCC2)cc1NC(=O)c1ccccc1,11,-11,1,-9,2
COC(=O)N1CCCCC1c1cc(C(=O)N2CCOCC2)no1 (stereo not drawn),.,.,.,.,26*
Cc1cc(NC(=O)CCC(=O)N(c2ccccc2)C(C(=O)NC2CCCC2)c2cccs2)no1 (stereo not drawn),12,4,-3,-3,20*
Cc1ccc(NC(=O)C2CCCN2C(=O)NC2CCCCC2)cc1C (stereo not drawn),2,0,-3,-2,28*
CSc1nsc(SCC(=O)N2CCc3ccccc32)n1,-5,1,2,-4,19*
CCOc1cccc(-c2c(C(=O)N/N=C/c3sccc3C)nnn2-c2nonc2N)c1,7,-15,-4,-9,2
O=C(Cc1ccccc1)NC(NCCc1ccccc1)C(Cl)(Cl)Cl (stereo not drawn),-1,3,1,-3,22*
COc1cc(Nc2cccc(-c3ccccc3)n2)cc(OC)c1OC,.,.,.,.,30*
O=S(=O)(/C=C/c1ccccc1)N1CCN(c2nc(-c3ccccc3)nc3ccccc23)CC1,10,0,-16,-4,4
COC(=O)CN1C(=O)C(O)(CC(=O)c2ccc(C)o2)c2ccccc21 (stereo not drawn),11,2,-9,0,32*
CCc1nc2ccc(C(=O)Nc3ccc(OC)c(OC)c3)cn2c1N(C)CCC(C)C,.,.,.,.,-4
C[C@H]1CN([C@@H](C)CO)C(=O)c2cc(NC(=O)Nc3cccc4ccccc34)ccc2O[C@@H]1CN(C)Cc1ccc(-c2ccccc2)cc1,-22,-7,0,1,25*
O=C(CN1C(=O)NC2(CCCC2)C1=O)Nc1ccc(F)c([N+](=O)[O-])c1,4,0,-7,-3,10
Cc1cnc(C(=O)OCC(=O)N2CCC(C)CC2)cn1,-16,5,1,-3,23*
Cc1cnc(C(=O)OCC(=O)c2ccc(-c3ccccc3)cc2)cn1,12,-3,9,4,-6
CC(=O)C1=C(O)CC(c2ccccc2)CC1=NCCc1c(C)[nH]c2ccc(C)cc12 (stereo not drawn),18,6,-11,-11,8
CS(=O)(=O)Cc1cccc(C(=O)NN(c2ccccc2)c2ccccc2)c1,22,-3,2,-12,-1
CS(=O)(=O)Nc1ccc(C(=O)Nc2ccccc2Cl)cc1,3,.,.,-9,7
